Records with an inconclusive call do not appear. Entries that show only a call come without a potency. Calls of active or inactive are those of the source. Calls follow the shape of the dose curve; as a rule, active = well fitted inhibition curve with a large enough effect; inconclusive = small, poorly fitted or top-dose-only effect; inactive = flat fitted curve, though single readings scatter.

In this assay the test system is MCC-26. The assay is described as follows: qHTS assay to identify novel small-molecules to repurpose for Merkel cell carcinoma treatment (AID 1296009). Also: nearly all actives have a fitted effect of over 60% in size. As to conditions: MCC and control cell lines, CellTiter-Glo viability, 72 h; series mostly up to 46 µM. In short, it runs like this: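 CellTiter-Glo luminescence after 72 hr compound exposure at 37 degree celsius gave cell viability. Libraries NPC and MIPE were run as 8- and 11-point dose responses; RLUs normalized to DMSO (negative) and no-cell (cytotoxicity) controls.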
Background: Quantitative high-throughput screening tests each substance at several concentrations.
In the case of `Cc1cnc(Nc2cccc(CN3CCOCC3)c2)nc1Nc1cccc(S(=O)(=O)NC(C)(C)C)c1`, the Potency result is “inactive”. `CS(=O)(=O)c1ccc(C2=C(c3ccccc3)C(=O)OC2)cc1`: the Potency result was “inactive”. Under `O=C(O)CCNc1cc(N2CCc3ccccc3CC2)nc(-c2ccccn2)n1` stands “inactive”; under `CCn1c(-c2nonc2N)nc2cncc(CNC3CCNCC3)c21`, “inactive”.

For the molecule `CC(C)CNc1ccnc(NCc2csc(-c3ccccc3)n2)n1`, the Potency result was “inactive”. Under `Cn1c(=O)c(-c2c(Cl)cccc2Cl)cc2cnc(Nc3cccc(C(=O)O)c3)nc21` stands “inactive”; under `COc1cc(Nc2nc3ccccc3nc2NS(=O)(=O)c2ccc(NC(=O)c3ccc(C)c(OC)c3)cc2)cc(OC)c1`, “inactive”. The same measure for `CC1=C(C(=O)Nc2cc3cn[nH]c3cc2F)C(c2ccc(C(F)(F)F)cc2)CC(=O)N1` (stereo not drawn): “inactive”; for `NC(=O)c1ccc(N(C(N)=O)c2c(F)cccc2F)nc1-c1ccc(F)cc1F`: “inactive”. As to `Clc1ccc(C2(c3ccc(-c4cn[nH]c4)cc3)CCNCC2)cc1`, the Potency result was “inactive”.

As for `NS(=O)(=O)c1cc(Cl)c(Cl)c(S(N)(=O)=O)c1`, the Potency result was “inactive”.

`C[C@H](c1ccc(F)cc1CCCC(=O)O)N(c1cc(F)ccc1F)S(=O)(=O)c1ccc(Cl)cc1`: the Potency entry was “inactive”. Under `COc1nccc(-c2c(-c3ccc(F)cc3)ncn2C2CCC(O)CC2)n1` (stereo not drawn) stands “inactive”; under `CC(C)(OCc1nn(Cc2ccccc2)c2ccccc12)C(=O)O`, “inactive”; under `COc1ccc(CCC(=O)Nc2nc3ccc(Cl)cc3s2)cc1OC`, “inactive”. Under `c1cc(OCCN2CCCCC2)cc(-c2n[nH]c3ccc(-c4ncn[nH]4)cc23)c1` stands “inactive”; under `CCN1CCN(c2ccc(Nc3cc(N(C)C(=O)Nc4c(Cl)c(OC)cc(OC)c4Cl)ncn3)cc2)CC1`, “inactive”; under `CN(C)c1nc(Cc2ccc(NC(=O)c3ccc(C(F)(F)F)cc3)cc2)nc(N(C)C)c1CC(=O)O`, “inactive”. `CN1c2ccccc2C(=O)N2CCc3c([nH]c4ccccc34)C21` (stereo not drawn): the Potency entry was “inactive”. The same measure for `Cc1ccccc1C(C(=O)NC1CCCCC1)N(C(=O)CNc1ccc(C#N)cc1)c1cccc(F)c1` (stereo not drawn): “inactive”. Under `Cc1ccc2c(c1)c1c(n2CCc2ccc(C)nc2)CCN(C)C1` stands “inactive”; under `C[C@@]1(c2cc(-c3cncnc3)c(F)cc2F)CCSC(N)=N1`, “inactive”.

As to `Cc1cnc(-c2cc(N3CCN(C(=O)CCS(C)(=O)=O)CC3)ncc2Cl)c(C)c1`, the Potency result is “inactive”. With `CCN1C[C@H](C)n2c(c(O)c3c(=O)n(Cc4ccc(F)c(Cl)c4)nc(C(=O)NC)c32)C1=O`, the Potency result was “inactive”. The same measure for `CNc1nc(Nc2ccc(C(=O)N3CCOCC3)cc2OC)ncc1Cl`: “inactive”; for `CC1CCN(c2cc(N3CCN(C)CC3)ccc2NC(=O)c2cc(C#N)c[nH]2)CC1`: “inactive”; for `Cc1cc2c(cc1C1(c3ccc(C(=O)O)cn3)CC1)C(C)(C)CCC2(C)C`: “inactive”. Consider `c1ccc(CNc2nc(N3CCOc4ccccc43)nc3c2CCCC3)cc1`, for which the Potency result was “inactive”. Under `COc1ccnc(CS(=O)c2nc3ccc(OC(F)F)cc3[nH]2)c1OC` (stereo not drawn) stands “inactive”; under `O=C(CO)N1CCC(c2[nH]nc(-c3ccc(Cl)cc3)c2-c2ccncn2)CC1`, “inactive”; under `COc1nc(C)cnc1NS(=O)(=O)c1cccnc1-c1ccc(-c2nnco2)cc1`, “inactive”.

Regarding `CCCCn1c(=O)n(Cc2ccccc2F)c(=O)c2[nH]c(Cc3ccc(NC(C)=O)cc3)nc21`, the Potency entry is “inactive”. The same measure for `COC(=O)N1CCN(Cc2cccc(NC(=O)Nc3ccc(C)nc3)c2F)CC1`: “inactive”.
